Pf growth 96h: P. falciparum growth inhibition at 96 hour, primary screen for plastid delayed-death inhibitors; 6.9% of 320,000 active; Potency, µM (titrated, usually from 28.7 µM), without a hit: at the highest dose activity change, negative = inhibition, most hits filed as inhibitors; AID 504834; P. falciparum luciferase reporter growth, 96 h
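Two-generation exposure (96 h) targets delayed-death phenotype. Reporter parasites carrying integrated firefly luciferase, in red cells at 2% hematocrit and 0.05% parasitemia final, kept at 37 C, 5% CO2; luminescence loss indicates inhibition.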
Pf growth 48h: P. falciparum growth inhibition at 48 hours (one generation); P. falciparum luciferase growth in erythrocytes, 48 h; Potency, µM (highest dose often 28.7 µM), for inactives: at the highest dose activity change, negative = inhibition, actives largely listed as inhibitors; 5.9% of 310,000 active
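Parasite viability was followed by luminescence of a genomically integrated firefly luciferase. Cultures held 0.1% parasitemia at 2% hematocrit (final), incubated under 5% CO2 at 37 C.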
AMA1 RON2 block: inhibitors of Plasmodium falciparum AMA1-RON2 interaction. AlphaScreen AMA1-biotinylated RON2 peptide binding. Potency, µM (series often up to 58.2 µM), inactives show at the highest dose activity change, negative = inhibition, most hits filed as inhibitors. 0.2% of 360,000 active;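 also: 0% = vehicle wells and -100% = peptide control; nearly all actives have a fitted effect of over 45% in size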
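AMA1 (3D7) with his tag at 25 nM final met compounds first, then biotinylated RON2 peptide at 25 nM; detection used donor plus acceptor beads, 10 µg/mL apiece, read by AlphaScreen after 30 min at room temperature.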
Vaccinia Venus: vaccinia inhibition (Venus reporter); Vaccinia virus Venus reporter expression, fluorescence; 0.46% of 330,000 active; Potency, µM (top dose mostly 36.5 µM), for inactives: top-dose activity change, negative = inhibition, most hits filed as inhibitors; calls by dose curve; tested in A549 cells; also: nearly all actives have a fitted effect of over 30% in size
VACV mCherry inh: inhibitors of vaccinia virus infection (mCherry reporter signal). Vaccinia virus mCherry reporter infection, fluorescence. 0.63% of 310,000 active. Potency, µM (highest dose often 36.5 µM), for inactives: top-dose activity change, negative = inhibition, most hits filed as inhibitors; calls by dose curve; tested in A549 cells; also: nearly all actives have a fitted effect of over 35% in size
Numbers without * were called inactive; i = inactive; ? = inconclusive; . = no result shown; [ ] = another dose, or the depositor's remark. Hits are enriched below; roughly 8.7% of the tested compounds scored in any of these assays. Unless noted, calls follow the shape of the dose curve; as a rule, active = well fitted curve in the direction sought with a large enough effect; inconclusive = small, poorly fitted or top-dose-only effect, or another doubt; inactive = no such curve, though single readings can be large; an effect the other way counts as inactive or inconclusive. Unless noted, % is scaled to controls: 0 for no effect and ±100 for the full control effect; potency is read from the fitted curve at half-maximal effect.

SMILES	Pf growth 96h	Pf growth 48h	AMA1 RON2 block	Vaccinia Venus	VACV mCherry inh
CCOc1ccc(N(CC(=O)NCc2ccccc2Cl)S(=O)(=O)c2c(C)noc2C)cc1	?	13.1µM*	10.3%	.	.
CC1(c2ccccc2)CC(C)(C)N(C(=O)C2CCCO2)c2ccccc21 (configuration not stated)	2.33µM*	.	-8.7%	-20.4%	-0.6%
CC1CCc2c(sc3nc(C4CC4)nc(N4CCN(C(=O)c5ccco5)CC4)c23)C1 (configuration not stated)	.	.	-24.9%	?	14.1µM*
CSc1cccc(NC(=O)C2CCN(S(=O)(=O)c3ccc4[nH]c(=O)ccc4c3)CC2)c1	.	.	.	-4.2%	6.0%
COc1ccc(NC(=O)CCn2c(=O)c3cccn3c3ccccc32)c(OC)c1	11.7µM*	?	-18.4%	-8.2%	-2.9%
Cc1ccccc1Nc1cc(=O)oc2ccccc12	13.1µM*	.	12.8%	-13.1%	-8.7%
COc1cccc(-n2nnnc2SCC(=O)Nc2ccc(OC)cc2OC)c1	2.8%	24.4%	-8.8%	.	.
CCc1cccc(NC(=O)CSc2nncn3c2cc2sccc23)c1	.	.	.	-21.8%	-5.9%
O=C(c1ccccc1N(Cc1ccccc1)S(=O)(=O)c1ccccc1)N1CCOCC1	0.1%	-64.7%	-0.1%	5.6%	i
Cc1ccc(NC(=O)CN2C(=O)C(c3ccc(C(C)(C)C)cc3)=NC2(C)C)cc1	.	.	.	-6.1%[7.34 µM]	-10.8%[7.34 µM]
O=C(NNc1c(Cl)cccc1Cl)c1sc2ccccc2c1Cl	.	.	.	-22.4%	i
O=[N+]([O-])c1ccc(-c2c(-c3ccccc3)ncc3cc(F)ccc23)cc1	5.22µM*	2.62µM*	-25.6%	-5.3%	-12.9%
CCn1c(SCc2ccc(C)cc2)nnc1C1CCN(S(=O)(=O)c2ccc(OC)cc2)CC1	4.15µM*	11.7µM*	-1.1%	.	.
COC(=O)c1ccc(-n2nnnc2SCC(=O)Nc2cc(OC)ccc2OC)cc1	?	26.3%	-7.6%	-8.4%	-14.9%
Cc1cccc(N2CCN(C(=O)CCS(=O)(=O)c3ccc4c(c3)oc(=O)n4C)CC2)c1C	9.28µM*	13.1µM*	8.9%	-28.0%	?
CC(=O)NC1CC2CCCC(C1)N2S(=O)(=O)c1cccc(F)c1 (configuration not stated)	8.28µM*	.	6.1%	-12.0%	-18.4%
C/C(=N\S(=O)(=O)c1ccc(C)cc1)N1CCCCC1	11.7µM*	0.9%	-3.4%	-4.3%	i
CCCCCCn1c(COc2ccccc2F)nnc1SCC(=O)N1c2ccccc2NC(=O)C1(C)C	8.28µM*	13.1µM*	-15.0%	.	.
COc1cc(Br)ccc1C1C(C(=O)Nc2ccc(C)cc2C)=C(C)Nc2nnnn21 (configuration not stated)	.	.	.	-26.2%	-17.1%
CC(=O)N1CCCc2cc(S(=O)(=O)N(C)CC(=O)Nc3ccc(C(C)C)cc3)ccc21	.	.	.	-18.4%	-20.3%
COCCCNCCOCCOc1ccccc1-c1ccccc1	?	-8.3%	-5.2%	-22.1%	-24.3%
Cc1ccc(N(C)S(=O)(=O)c2ccc(-c3ccc(=O)[nH]n3)s2)cc1C	15.6%	6.4%	0.8%	.	.
CC1(c2ccc(Cl)cc2)CC(C)(C)N(C(=O)c2ccccc2)c2ccccc21 (configuration not stated)	.	.	.	-12.4%	-0.7%
Cc1cc(C)nc(NS(=O)(=O)c2ccc(NC(=O)C3COc4ccccc4O3)cc2)n1 (configuration not stated)	?	-0.8%	3.0%	-13.7%	i
CCCCn1cc(S(=O)(=O)c2ccc(OC)cc2)c(=O)c2cc(F)c(F)cc21	.	.	.	-13.9%	i
CSCCC(NS(=O)(=O)c1ccc2c(c1)oc(=O)n2C)C(=O)NC1CCN(Cc2ccccc2)CC1 (configuration not stated)	1.85µM*	7.5%	-11.1%	-1.3%	-0.7%
Cc1c(C(N)=O)nnn1-c1ccc(Br)cc1	.	.	.	-0.4%	-6.7%
